# According to PubChem BioAssay (NCATS):
# Results filed as inconclusive are left out. A number with no mark means an inactive call. Active and inactive are the calls of the source. The call rests on the fitted dose curve; in most records, active means well fitted curve in the direction sought with a large enough effect; inconclusive means small, poorly fitted or top-dose-only effect, or another doubt; inactive means no such curve, though single readings can be large; an effect the other way counts as inactive or inconclusive.
# Molecular target: Rap guanine nucleotide exchange factor 3 (Homo sapiens) (UniProt O95398)
# Assay: Confirmatory qHTS for agonist of cAMP-regulated guanine nucleotide exchange factor 3 (EPAC1) (AID 1645881); further: nearly all actives have a fitted effect of over 75% in size; further: potency means the concentration at half of the fitted maximal effect;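 on activation: EPAC1 catalysed release of BODIPY-GDP from Rap1B seen as fluorescence loss; 100% = effect of cAMP agonist control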
# Conditions: EPAC1 Rap1B BODIPY-GDP exchange fluorescence; series mostly up to 154 µM; activation: at the top concentration
# Chain of Rap guanine nucleotide exchange factor 3 (Homo sapiens) (O95398 whole entry, looked up): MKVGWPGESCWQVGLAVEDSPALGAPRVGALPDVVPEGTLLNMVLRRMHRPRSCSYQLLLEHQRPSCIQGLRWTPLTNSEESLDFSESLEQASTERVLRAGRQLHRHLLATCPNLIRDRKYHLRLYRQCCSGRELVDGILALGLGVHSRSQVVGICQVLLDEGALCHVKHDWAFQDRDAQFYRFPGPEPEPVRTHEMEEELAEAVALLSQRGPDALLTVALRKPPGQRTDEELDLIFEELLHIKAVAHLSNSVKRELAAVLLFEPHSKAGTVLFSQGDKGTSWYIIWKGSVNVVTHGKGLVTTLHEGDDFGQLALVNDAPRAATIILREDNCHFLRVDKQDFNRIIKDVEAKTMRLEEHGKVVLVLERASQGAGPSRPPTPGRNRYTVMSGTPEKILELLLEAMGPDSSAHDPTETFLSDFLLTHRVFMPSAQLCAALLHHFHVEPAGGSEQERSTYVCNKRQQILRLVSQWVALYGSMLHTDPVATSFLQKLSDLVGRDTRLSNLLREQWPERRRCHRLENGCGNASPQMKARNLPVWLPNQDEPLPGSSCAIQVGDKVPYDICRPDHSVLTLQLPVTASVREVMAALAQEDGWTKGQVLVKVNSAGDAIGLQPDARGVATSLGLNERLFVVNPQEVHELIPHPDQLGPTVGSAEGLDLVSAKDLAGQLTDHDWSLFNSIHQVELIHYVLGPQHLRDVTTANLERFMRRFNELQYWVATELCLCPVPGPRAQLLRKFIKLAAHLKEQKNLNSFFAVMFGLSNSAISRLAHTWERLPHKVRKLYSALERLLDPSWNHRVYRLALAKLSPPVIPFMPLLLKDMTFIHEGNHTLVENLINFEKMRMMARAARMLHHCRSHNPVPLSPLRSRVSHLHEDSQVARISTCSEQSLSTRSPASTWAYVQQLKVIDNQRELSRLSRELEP
Compound,activation,Potency
CC(=O)N1N=C2c3ccccc3CCC2C1c1cccs1 (stereo not given),7.22%,
COc1ccc(NS(=O)(=O)c2ccc(S(=O)(=O)N3CCCC3)cc2)cc1,8.24%,
c1ccc(CNc2c(-c3cccc(SC4CCCCC4)c3)nc3ccccn23)cc1,9.12%,
Cc1ccc(C2N(c3ccc(Cl)cc3)C(=O)N3CCCN23)cc1 (stereo not given),15.5%,
CC1CN(c2nc(-c3ccccc3)nc3ccccc23)CC(C)O1 (stereo not given),14%,
COC(=O)c1ccc2nc(-c3ccc(F)cc3)c(CC3CCCCC3)n2c1,5.88%,
COCCN(CCOC)Cc1cc(=O)oc2cc(C)cc(C)c12,2.89%,
COC(=O)c1ccc2nc(-c3ccc(OC)c(OC)c3)c(CC3CCCCC3)n2c1,1.13%,
Cc1ccc(C2(c3noc(CN(C)Cc4ccccn4)n3)CCCC2)cc1,3.03%,
COc1ccccc1C1CC(=O)Oc2cc(C)c(Cl)c(C)c21 (stereo not given),8.21%,
O=C(Cc1c(F)cccc1Cl)Nc1ccc(S(=O)(=O)Nc2nccs2)cc1,4.74%,
O=c1ccc(NS(=O)(=O)c2ccc(Cl)cc2)cn1Cc1ccc(Cl)c(Cl)c1,5.8%,
O=C1[C@H]2CCC=C[C@H]2[C@H](c2ccccc2Br)N1Cc1ccccc1,14.9%,
O=C(O)CCCN1C(=O)/C(=C/c2cn(-c3ccccc3)nc2-c2cccs2)SC1=S,,112 µM (active)
COC(=O)c1ccc2nc(-c3cccc(Br)c3)c(Cc3ccsc3)n2c1,3.05%,
COc1ccc(S(=O)(=O)Nc2ncccc2C)c2ccccc12,15.3%,
Cc1ccc(-c2nn3cnnc3c3ccccc23)cc1C,3.27%,
COc1ccc(-c2noc(CN(C(=O)c3c(-c4ccccc4Cl)noc3C)C(C)C)n2)cc1,18.6%,
CC1CN(c2nc3ccccc3cc2-c2ccccc2)CC(C)O1 (stereo not given),0.485%,
Cc1ccc(C2N(c3cccc(Cl)c3)C(=O)N3CCCN23)cc1 (stereo not given),10.5%,

Compound,activation,Potency
COc1ccc(N2C(=O)CSC2c2ccccc2F)c(OC)c1 (stereo not given),9.72%,
COc1ccc(-c2ccc(CCC(=O)O)n2-c2ccc(Cl)cc2C)cc1,5.8%,
O=C(COc1ccc(Br)cc1Cl)c1ccc[nH]1,22.5%,
COc1ccc2cc(S(=O)(=O)N3CCCC3)ccc2c1,9.78%,
CC(C)c1nc2cc(Cl)ccc2n(Cc2ccccc2)c1=O,18.6%,
Cc1ccc(C23CC4CC(CC(C(=O)N(C)C)(C4)C2)C3)cc1,26.9%,
COC(=O)c1ccccc1C(=O)c1c(C)cc(C)cc1C,1.31%,
O=C(/C=C/c1cccc(Cl)c1Cl)OCC(=O)N1CCOCC1,23.6%,
COC(=O)c1cccc(F)c1C(=O)c1cccc2ccccc12,11.6%,
CCCNC(=O)c1ccc(N2CCC3(CC2)CC(c2ccccc2)=NO3)c(NC(=O)c2ccccc2)c1,12.2%,
COc1ccc(-n2cc(-c3ccccc3)c3c(N4CCOCC4)ncnc32)cc1,23.4%,
Cc1ccc(C2(c3noc(CN(C)CC4CCCCO4)n3)CCCC2)cc1 (stereo not given),-2.66%,
CCN(Cc1cc(=O)oc2cc(C)ccc12)c1ccccc1,11.9%,
Cc1ccc(CN(Cc2ccco2)C(=O)c2ccco2)cc1,-1.29%,
O=C1CSC(=Nc2ccccc2)N1Cc1ccccc1,17.3%,
COc1ccc(C2CC(=O)Oc3cc(C)c(Cl)cc32)cc1 (stereo not given),18.5%,
COc1ccc(C(=O)N(Cc2ccccc2)c2cccc(C)c2)cc1,16.9%,
COC(=O)c1ccc2nc(-c3ccc(Cl)cc3)c(Cc3cccc(F)c3)n2c1,6.57%,
COC(=O)c1ccc2nc(C3CCCCC3)c(Cc3ccccc3)n2c1,15.1%,
Cc1cc(C)c(C(=O)c2ccccc2)c(C)c1,10.9%,

# Molecular target: Rap guanine nucleotide exchange factor 3 (Homo sapiens) (UniProt O95398)
# Assay: Counterscreen qHTS for antagonist of cAMP-regulated guanine nucleotide exchange factor 3 (EPAC1) (AID 1645888);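 further: fluorescence loss as bound BODIPY-GDP is released from Rap1B; % of control where 0% means no effect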
# Conditions: Rap1B-BODIPY-GDP nucleotide exchange, fluorescence; series mostly up to 154 µM; activity change, negative = inhibition: at the top concentration
# Method in brief: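 Measured: fluorescence of BODIPY-GDP bound to Rap1B, which falls as exchange proceeds. Conditions include 50 uM competing GDP, 5 and 30 min reads, and a later cAMP challenge for antagonist detection.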
row,Compound,"activity change, negative = inhibition"
1,CC(=O)N1N=C2c3ccccc3CCC2C1c1cccs1 (stereo not given),-17.6% [at 30.8 µM]
2,COc1ccc(NS(=O)(=O)c2ccc(S(=O)(=O)N3CCCC3)cc2)cc1,-8.86% [at 30.8 µM]
3,c1ccc(CNc2c(-c3cccc(SC4CCCCC4)c3)nc3ccccn23)cc1,4.85% [at 30.8 µM]
4,Cc1ccc(C2N(c3ccc(Cl)cc3)C(=O)N3CCCN23)cc1 (stereo not given),7.88%
5,CC1CN(c2nc(-c3ccccc3)nc3ccccc23)CC(C)O1 (stereo not given),3.46% [at 30.8 µM]
6,COC(=O)c1ccc2nc(-c3ccc(F)cc3)c(CC3CCCCC3)n2c1,-8.86% [at 30.8 µM]
7,COCCN(CCOC)Cc1cc(=O)oc2cc(C)cc(C)c12,-6.51%
8,COC(=O)c1ccc2nc(-c3ccc(OC)c(OC)c3)c(CC3CCCCC3)n2c1,-3.95%
9,Cc1ccc(C2(c3noc(CN(C)Cc4ccccn4)n3)CCCC2)cc1,-21.5% [at 30.8 µM]
10,COc1ccccc1C1CC(=O)Oc2cc(C)c(Cl)c(C)c21 (stereo not given),3.69% [at 30.8 µM]
11,O=C(Cc1c(F)cccc1Cl)Nc1ccc(S(=O)(=O)Nc2nccs2)cc1,4.41% [at 30.8 µM]
12,O=c1ccc(NS(=O)(=O)c2ccc(Cl)cc2)cn1Cc1ccc(Cl)c(Cl)c1,-11.2%
13,O=C1[C@H]2CCC=C[C@H]2[C@H](c2ccccc2Br)N1Cc1ccccc1,7.02%
14,O=C(O)CCCN1C(=O)/C(=C/c2cn(-c3ccccc3)nc2-c2cccs2)SC1=S,42.1%
15,COC(=O)c1ccc2nc(-c3cccc(Br)c3)c(Cc3ccsc3)n2c1,-25% [at 30.8 µM]
16,COc1ccc(S(=O)(=O)Nc2ncccc2C)c2ccccc12,-6.19%
17,Cc1ccc(-c2nn3cnnc3c3ccccc23)cc1C,-44.9% [at 30.8 µM]
18,COc1ccc(-c2noc(CN(C(=O)c3c(-c4ccccc4Cl)noc3C)C(C)C)n2)cc1,11.9%
19,CC1CN(c2nc3ccccc3cc2-c2ccccc2)CC(C)O1 (stereo not given),11.5%
20,Cc1ccc(C2N(c3cccc(Cl)c3)C(=O)N3CCCN23)cc1 (stereo not given),-4.78% [at 30.8 µM]

row,Compound,"activity change, negative = inhibition"
1,COc1ccc(N2C(=O)CSC2c2ccccc2F)c(OC)c1 (stereo not given),27.1%
2,COc1ccc(-c2ccc(CCC(=O)O)n2-c2ccc(Cl)cc2C)cc1,-19.5%
3,O=C(COc1ccc(Br)cc1Cl)c1ccc[nH]1,-0.507%
4,COc1ccc2cc(S(=O)(=O)N3CCCC3)ccc2c1,-17.9% [at 30.8 µM]
5,CC(C)c1nc2cc(Cl)ccc2n(Cc2ccccc2)c1=O,-0.608%
6,Cc1ccc(C23CC4CC(CC(C(=O)N(C)C)(C4)C2)C3)cc1,-0.0261%
7,COC(=O)c1ccccc1C(=O)c1c(C)cc(C)cc1C,4.03% [at 30.8 µM]
8,O=C(/C=C/c1cccc(Cl)c1Cl)OCC(=O)N1CCOCC1,16.1%
9,COC(=O)c1cccc(F)c1C(=O)c1cccc2ccccc12,-6.13%
10,CCCNC(=O)c1ccc(N2CCC3(CC2)CC(c2ccccc2)=NO3)c(NC(=O)c2ccccc2)c1,-12.7%
11,COc1ccc(-n2cc(-c3ccccc3)c3c(N4CCOCC4)ncnc32)cc1,10.9%
12,Cc1ccc(C2(c3noc(CN(C)CC4CCCCO4)n3)CCCC2)cc1 (stereo not given),-7.57% [at 30.8 µM]
13,CCN(Cc1cc(=O)oc2cc(C)ccc12)c1ccccc1,-10.1%
14,Cc1ccc(CN(Cc2ccco2)C(=O)c2ccco2)cc1,-4.7% [at 30.8 µM]
15,O=C1CSC(=Nc2ccccc2)N1Cc1ccccc1,-7.35%
16,COc1ccc(C2CC(=O)Oc3cc(C)c(Cl)cc32)cc1 (stereo not given),1.08%
17,COc1ccc(C(=O)N(Cc2ccccc2)c2cccc(C)c2)cc1,1.93%
18,COC(=O)c1ccc2nc(-c3ccc(Cl)cc3)c(Cc3cccc(F)c3)n2c1,19.6%
19,COC(=O)c1ccc2nc(C3CCCCC3)c(Cc3ccccc3)n2c1,6.26% [at 30.8 µM]
20,Cc1cc(C)c(C(=O)c2ccccc2)c(C)c1,16.9%
